In PubChem BioAssay (NCI):
This is part of a sample that, as a whole, favours compounds with a hit. Of some 83,000 tested, about 20% had one in any assay.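 How to read the values: 0–100, growth inhibition (40 = 60% inhibited); 0, no net growth; -100 to 0, cell death (-40 = 40% of starting cells died; -100 = all dead).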 Values without a mark were called inactive. Active and inactive are the calls of the source. How the source made its calls: active means growth percent below 10; inactive means the rest.

Test system: HOP-62 NSCLC
Assay: NCI-60 one-dose screen, 48 h (100 = growth as untreated, 0 = no growth, -100 = all killed)
Settings: 10 µM unless noted

Row | Structure (SMILES) | growth
1 | COC(=O)[C@]12CC[C@@H](C)[C@H](C)[C@@H]1C1=CC[C@@H]3[C@@]4(C)C(C=O)=C[C@@](C)(COC(=O)c5ccco5)C4=CC[C@@]3(C)[C@]1(C)CC2 | 7.71% (active)
2 | Nc1n[nH]c2cc(F)c([C@@H]3Nc4c(F)cc5[nH]ncc5c4[C@H]4C5CCC(C5)[C@@H]34)cc12 (some centres undefined) | 27.9%
3 | CC1(c2ccccc2)NC(=O)N(NC(=O)CSc2nc(-c3cccs3)nc3ccccc23)C1=O (centres undefined) | 88.7%
4 | CC(C)C(=O)Nc1n[nH]c2cc(-c3cccc(NS(=O)(=O)C4CC4)c3)ccc12 | 66.5%
5 | COc1c(CCC[P+](c2ccccc2)(c2ccccc2)c2ccccc2)cc2c(c1OC)OCO2 | 15.1%
6 | CN(C)CC1=NC2SC=C(c3ccccc3)C2C(=O)N1CC#N (centres undefined) | 102%
7 | Cc1cc(C)c2c(-c3nnc(N)s3)cc(=O)oc2c1 | 111%
8 | C[C@]12CC[C@@H]3c4cc(OC(F)F)c(O)cc4CC[C@H]3[C@@H]1CC[C@@H]2OS(N)(=O)=O | 43.3%
9 | NC(=S)Nc1cccc(O)c1 | 89.8%
10 | O=C(Nc1ccc(-n2cc(-c3ccncc3)c(-c3ccc(Cl)c(O)c3)n2)cc1)N1CCOCC1 | 95.7%
11 | COc1ccc(-c2cc(-c3cc(OC)c(OC)c(OC)c3)c(C#N)c(N3CCOCC3)n2)cc1O | 68.4%
12 | COC(=O)CCC1=C(C)C2=NC1=CC1=NC(=CC3=NC(=Cc4[nH]c(/c(=C(/C)O)c4C)=C2)C(C(C)=O)=C3C)C(C)=C1CCC(=O)OC | 98.8%
13 | COc1cccc(/C=C/C(=O)c2c(C)nc3ccccc3c2/C=C/c2ccc(C)cc2)c1OC | 70%
14 | COC1=C(OC)C(=O)C(OC)=C(OC)C1=O | 112%
15 | Cn1c(-c2c(N)n(Cc3ccc(C(F)(F)F)cc3)c3nc(C#N)c(C#N)nc23)nc2ccccc21 | 21.3%
16 | COc1ccc(/C=N/C2=C(C#N)C(c3ccc(OC)cc3)c3ccc4ccccc4c3O2)cc1 (centres undefined) | 67%
17 | O=[N+]([O-])c1ccc(C2CC(c3ccccc3)=Nc3ccccc3S2)cc1 (centres undefined) | 112%
18 | COc1cccc(-c2nc3sccn3c2-c2ccnc(NCCNS(=O)(=O)c3cccc(F)c3)c2)c1 | 55.3%
19 | Cc1ccc(NS(=O)(=O)c2ccc3c(c2)C2OCCC2C(c2ccc(C(=O)C(C)C)cc2)N3)cc1C (centres undefined) | 70.3%

Row | Structure (SMILES) | growth
20 | C=C(C)[C@@H]1CC=C2c3sc(-c4ccc(C)cc4)nc3C[C@@H](C)[C@]2(C)C1 | 102%
21 | COc1ccc(C2=Nc3c(N)ncnc3NC(c3ccc4c(c3)OCO4)C2)cc1 (centres undefined) | 68.1%
22 | Cc1cccc(Cc2cnc(NC(=O)c3ccc4nnsc4c3)s2)c1 | 79.8%
23 | CC(=O)n1c(-c2ccc(Cl)cc2)nc2c(c1=O)C(c1ccc(Cl)cc1)c1sc3c(Cl)cccc3c1O2 (centres undefined) | 7.03% (active)
24 | C[C@H](NC(=O)[C@@H]1CSSC[C@@H](NC(=O)c2nc3ccccc3cc2O)C(=O)NCC(=O)N1C)c1ccccc1 | 66.6%
25 | COc1cc(/C=N/n2c(CN3CCOCC3)nc3ccccc3c2=O)cc(OC)c1OC | 96.4%
26 | COc1ccc2c(c1)O/C(=C\c1cccc(OCC(=O)Nc3nc(C)c(C)s3)c1)C2=O | 101%
27 | O=c1c2c3c(sc2n2c(-c4cc(-c5ccccc5)nn4-c4ccccc4)nnc2n1Cc1ccccc1)CCCC3 | 95%
28 | Cc1ccc(Cl)cc1NC(=O)c1cc2ccccc2cc1O | -23.8% (active)
29 | COc1ccc2[nH]c(O)c(/C=c3/cc4c(c(-c5ccc(F)c(OC)c5)n3)=Nc3ccccc3-4)c2c1 | 88.6%
30 | Clc1cccc(Cl)c1C(Nc1nc2ccccc2s1)Nc1nc2ccccc2s1 | 99.7%
31 | COC(=O)[C@H](CSC)N(C)C(=O)[C@@H]1CSSC[C@@H](NC(=O)c2nc3ccccc3cc2O)C(=O)NCC(=O)N1C | 82.2%
32 | N[C@@H](CCCCNCC(=O)O)C(=O)O | 101%
33 | CC/C=C1/C(=O)C=C[C@@H]1C/C=C\CCCC(=O)O | 80.4%
34 | CC(C)=C[C@@H]1c2c(c3ccccc3n(C)c2=O)O[C@H]2c3c(c4ccccc4n(C)c3=O)OC(C)(C)[C@@H]12 | 115%
35 | N=C1CCC(=N)c2c1c(O)c1ccccc1c2O | 103%
36 | C(=N\Nc1ncc(-c2cc3cc4c(cc3o2)OCO4)s1)/c1ccco1 | 62.1%
37 | Cc1ccc2[nH]c(=O)c3c(c2c1)OC(N)=C(C#N)C31c2cc(Br)ccc2-c2ccc(Br)cc21 | 69%

Test system: NCI-H460 lung
Assay: as above
Settings: 10 µM unless noted

Row | Structure (SMILES) | growth
38 | COC(=O)[C@]12CC[C@@H](C)[C@H](C)[C@@H]1C1=CC[C@@H]3[C@@]4(C)C(C=O)=C[C@@](C)(COC(=O)c5ccco5)C4=CC[C@@]3(C)[C@]1(C)CC2 | 2.11% (active)
39 | Nc1n[nH]c2cc(F)c([C@@H]3Nc4c(F)cc5[nH]ncc5c4[C@H]4C5CCC(C5)[C@@H]34)cc12 (some centres undefined) | 2.33% (active)
40 | CC1(c2ccccc2)NC(=O)N(NC(=O)CSc2nc(-c3cccs3)nc3ccccc23)C1=O (centres undefined) | 107%
41 | CC(C)C(=O)Nc1n[nH]c2cc(-c3cccc(NS(=O)(=O)C4CC4)c3)ccc12 | 84.4%
42 | COc1c(CCC[P+](c2ccccc2)(c2ccccc2)c2ccccc2)cc2c(c1OC)OCO2 | 5.26% (active)
43 | CN(C)CC1=NC2SC=C(c3ccccc3)C2C(=O)N1CC#N (centres undefined) | 115%
44 | Cc1cc(C)c2c(-c3nnc(N)s3)cc(=O)oc2c1 | 103%
45 | C[C@]12CC[C@@H]3c4cc(OC(F)F)c(O)cc4CC[C@H]3[C@@H]1CC[C@@H]2OS(N)(=O)=O | 13.9%
46 | NC(=S)Nc1cccc(O)c1 | 104%
47 | O=C(Nc1ccc(-n2cc(-c3ccncc3)c(-c3ccc(Cl)c(O)c3)n2)cc1)N1CCOCC1 | 103%
48 | COc1ccc(-c2cc(-c3cc(OC)c(OC)c(OC)c3)c(C#N)c(N3CCOCC3)n2)cc1O | 48.1%
49 | COC(=O)CCC1=C(C)C2=NC1=CC1=NC(=CC3=NC(=Cc4[nH]c(/c(=C(/C)O)c4C)=C2)C(C(C)=O)=C3C)C(C)=C1CCC(=O)OC | 103%
50 | COc1cccc(/C=C/C(=O)c2c(C)nc3ccccc3c2/C=C/c2ccc(C)cc2)c1OC | 26.1%
51 | COC1=C(OC)C(=O)C(OC)=C(OC)C1=O | 108%
52 | Cn1c(-c2c(N)n(Cc3ccc(C(F)(F)F)cc3)c3nc(C#N)c(C#N)nc23)nc2ccccc21 | 4.01% (active)
53 | COc1ccc(/C=N/C2=C(C#N)C(c3ccc(OC)cc3)c3ccc4ccccc4c3O2)cc1 (centres undefined) | 75.6%
54 | O=[N+]([O-])c1ccc(C2CC(c3ccccc3)=Nc3ccccc3S2)cc1 (centres undefined) | 101%
55 | COc1cccc(-c2nc3sccn3c2-c2ccnc(NCCNS(=O)(=O)c3cccc(F)c3)c2)c1 | 28.8%
56 | Cc1ccc(NS(=O)(=O)c2ccc3c(c2)C2OCCC2C(c2ccc(C(=O)C(C)C)cc2)N3)cc1C (centres undefined) | 31.7%

Row | Structure (SMILES) | growth
57 | C=C(C)[C@@H]1CC=C2c3sc(-c4ccc(C)cc4)nc3C[C@@H](C)[C@]2(C)C1 | 114%
58 | COc1ccc(C2=Nc3c(N)ncnc3NC(c3ccc4c(c3)OCO4)C2)cc1 (centres undefined) | 102%
59 | Cc1cccc(Cc2cnc(NC(=O)c3ccc4nnsc4c3)s2)c1 | 114%
60 | CC(=O)n1c(-c2ccc(Cl)cc2)nc2c(c1=O)C(c1ccc(Cl)cc1)c1sc3c(Cl)cccc3c1O2 (centres undefined) | -30.4% (active)
61 | C[C@H](NC(=O)[C@@H]1CSSC[C@@H](NC(=O)c2nc3ccccc3cc2O)C(=O)NCC(=O)N1C)c1ccccc1 | 6.55% (active)
62 | COc1cc(/C=N/n2c(CN3CCOCC3)nc3ccccc3c2=O)cc(OC)c1OC | 109%
63 | COc1ccc2c(c1)O/C(=C\c1cccc(OCC(=O)Nc3nc(C)c(C)s3)c1)C2=O | 88.8%
64 | O=c1c2c3c(sc2n2c(-c4cc(-c5ccccc5)nn4-c4ccccc4)nnc2n1Cc1ccccc1)CCCC3 | 106%
65 | Cc1ccc(Cl)cc1NC(=O)c1cc2ccccc2cc1O | -22.5% (active)
66 | COc1ccc2[nH]c(O)c(/C=c3/cc4c(c(-c5ccc(F)c(OC)c5)n3)=Nc3ccccc3-4)c2c1 | -21.9% (active)
67 | Clc1cccc(Cl)c1C(Nc1nc2ccccc2s1)Nc1nc2ccccc2s1 | 105%
68 | COC(=O)[C@H](CSC)N(C)C(=O)[C@@H]1CSSC[C@@H](NC(=O)c2nc3ccccc3cc2O)C(=O)NCC(=O)N1C | 59.1%
69 | N[C@@H](CCCCNCC(=O)O)C(=O)O | 103%
70 | CC/C=C1/C(=O)C=C[C@@H]1C/C=C\CCCC(=O)O | 97.1%
71 | CC(C)=C[C@@H]1c2c(c3ccccc3n(C)c2=O)O[C@H]2c3c(c4ccccc4n(C)c3=O)OC(C)(C)[C@@H]12 | 75.3%
72 | N=C1CCC(=N)c2c1c(O)c1ccccc1c2O | 173%
73 | C(=N\Nc1ncc(-c2cc3cc4c(cc3o2)OCO4)s1)/c1ccco1 | 13.3%
74 | Cc1ccc2[nH]c(=O)c3c(c2c1)OC(N)=C(C#N)C31c2cc(Br)ccc2-c2ccc(Br)cc21 | 40.5%
